Assay results from the supplement of paper PMC7057948, “A genome-wide approach for identification and characterisation of metabolite-inducible systems” (Nature Communications, 2020).

These compounds were tested on TtdR/P_H16_RS10665 tartrate biosensor (pEH083) (assay: relative induction of RFP reporter vs primary effector; higher = stronger activation). Settings: inducer concentration 5 mM; 6 h; Cupriavidus necator H16; minimal medium + 0.4% gluconate.
Description: (§1)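 Orthogonality screen of 21 primary inducers against 21 transcription factor/inducible promoter–mRFP biosensors in C. necator H16 in minimal medium, robotic 96-well format, 5 mM inducer, 30 °C. OD-normalised RFP fluorescence was read 6 h later and expressed as relative induction (%) = 100 × (FL compound − FL uninduced)/(FL primary inducer − FL uninduced); mean of n=4. Cognate pairs (100% by definition) omitted.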

SMILES	relative induction of RFP reporter [%]
C=C(CC(=O)O)C(=O)O [itaconate]	-0.0311
O=C(O)CCO [3-hydroxypropanoate]	-0.346
CC(=O)C(C)O (centres undefined) [acetoin]	0.102
O=C(O)C1CCCCC1 [cyclohexane-1-carboxylate]	2.19
OC1OC[C@H](O)[C@H](O)[C@H]1O (mixture of isomers) [L-arabinose]	-0.392
O=C(O)C(=O)c1ccccc1 [phenylglyoxylate]	-0.379
O=C(O)c1ccc(O)c(O)c1 [3,4-dihydroxybenzoate]	-0.148
C=CC(=O)O [acrylate]	-0.0524
O=C(O)c1ccccc1 [benzoate]	-0.474
N[C@@H](Cc1ccc(O)cc1)C(=O)O [L-tyrosine]	1.67
NCCC(=O)O [β-alanine]	0.268
O=C(O)CS(=O)(=O)O [sulfonatoacetate]	0.749
O=CO [formate]	0.287
Nc1ccccc1C(=O)C[C@H](N)C(=O)O [L-kynurenine]	-0.312
O=C(O)c1ccccc1O [salicylate]	-0.317
O=c1[nH]c(=O)c2nc[nH]c2[nH]1 [xanthine]	0.737
N[C@@H](Cc1ccccc1)C(=O)O [L-phenylalanine]	0.153

These compounds were tested on XdhR/P_H16_RS05055 xanthine biosensor (pEH154) in the same assay as above. Settings: inducer concentration 5 mM; 6 h; Cupriavidus necator H16; minimal medium + 0.4% gluconate.
Description: as §1

SMILES	relative induction of RFP reporter [%]
C=C(CC(=O)O)C(=O)O [itaconate]	-0.326
O=C(O)CCO [3-hydroxypropanoate]	-0.715
O=C(O)C(O)C(O)C(=O)O (centres undefined) [tartrate]	-0.458
CC(=O)C(C)O (centres undefined) [acetoin]	-0.695
O=C(O)C1CCCCC1 [cyclohexane-1-carboxylate]	0.127
OC1OC[C@H](O)[C@H](O)[C@H]1O (mixture of isomers) [L-arabinose]	-0.221
O=C(O)C(=O)c1ccccc1 [phenylglyoxylate]	-1.19
O=C(O)c1ccc(O)c(O)c1 [3,4-dihydroxybenzoate]	-0.547
C=CC(=O)O [acrylate]	-0.215
O=C(O)c1ccccc1 [benzoate]	-0.493
N[C@@H](Cc1ccc(O)cc1)C(=O)O [L-tyrosine]	-1.38
NCCC(=O)O [β-alanine]	-0.793
O=C(O)CS(=O)(=O)O [sulfonatoacetate]	-0.434
O=CO [formate]	-0.347
Nc1ccccc1C(=O)C[C@H](N)C(=O)O [L-kynurenine]	-0.483
O=C(O)c1ccccc1O [salicylate]	-0.278
N[C@@H](Cc1ccccc1)C(=O)O [L-phenylalanine]	-1.38

These compounds were tested on heterologous L-rhamnose-inducible system in the same assay as above. Settings: inducer concentration 5 mM; 6 h; Cupriavidus necator H16; minimal medium + 0.4% gluconate.
Description: as §1

SMILES	relative induction of RFP reporter [%]
C=C(CC(=O)O)C(=O)O [itaconate]	0.00546
O=C(O)CCO [3-hydroxypropanoate]	0.00446
O=C(O)C(O)C(O)C(=O)O (centres undefined) [tartrate]	0.0177
CC(=O)C(C)O (centres undefined) [acetoin]	-0.0013
O=C(O)C1CCCCC1 [cyclohexane-1-carboxylate]	-0.00651
OC1OC[C@H](O)[C@H](O)[C@H]1O (mixture of isomers) [L-arabinose]	0.00935
O=C(O)C(=O)c1ccccc1 [phenylglyoxylate]	-0.00891
O=C(O)c1ccc(O)c(O)c1 [3,4-dihydroxybenzoate]	0.0186
C=CC(=O)O [acrylate]	0.000569
O=C(O)c1ccccc1 [benzoate]	-0.0138
N[C@@H](Cc1ccc(O)cc1)C(=O)O [L-tyrosine]	0.00824
NCCC(=O)O [β-alanine]	0.0016
O=C(O)CS(=O)(=O)O [sulfonatoacetate]	0.0242
O=CO [formate]	0.0165
Nc1ccccc1C(=O)C[C@H](N)C(=O)O [L-kynurenine]	-0.00942
O=C(O)c1ccccc1O [salicylate]	0.019
O=c1[nH]c(=O)c2nc[nH]c2[nH]1 [xanthine]	0.0204
N[C@@H](Cc1ccccc1)C(=O)O [L-phenylalanine]	0.00514

These compounds were tested on heterologous acrylate-inducible system in the same assay as above. Settings: inducer concentration 5 mM; 6 h; Cupriavidus necator H16; minimal medium + 0.4% gluconate.
Description: as §1

SMILES	relative induction of RFP reporter [%]
C=C(CC(=O)O)C(=O)O [itaconate]	-0.778
O=C(O)CCO [3-hydroxypropanoate]	2.83
O=C(O)C(O)C(O)C(=O)O (centres undefined) [tartrate]	-0.36
CC(=O)C(C)O (centres undefined) [acetoin]	-1.85
O=C(O)C1CCCCC1 [cyclohexane-1-carboxylate]	-0.97
OC1OC[C@H](O)[C@H](O)[C@H]1O (mixture of isomers) [L-arabinose]	-0.681
O=C(O)C(=O)c1ccccc1 [phenylglyoxylate]	-2.28
O=C(O)c1ccc(O)c(O)c1 [3,4-dihydroxybenzoate]	-0.891
O=C(O)c1ccccc1 [benzoate]	-1.5
N[C@@H](Cc1ccc(O)cc1)C(=O)O [L-tyrosine]	-2.03
NCCC(=O)O [β-alanine]	-2.33
O=C(O)CS(=O)(=O)O [sulfonatoacetate]	-0.561
O=CO [formate]	-0.251
Nc1ccccc1C(=O)C[C@H](N)C(=O)O [L-kynurenine]	-1.79
O=C(O)c1ccccc1O [salicylate]	-1.06
O=c1[nH]c(=O)c2nc[nH]c2[nH]1 [xanthine]	-1.68
N[C@@H](Cc1ccccc1)C(=O)O [L-phenylalanine]	-1.94
